# Screening results as filed in PubChem BioAssay.
# Pf growth 48h = P. falciparum growth inhibition at 48 hours (one generation); P. falciparum luciferase growth in erythrocytes, 48 h; Potency, µM (titrated, usually from 28.7 µM), inactives show at the highest dose activity change, negative = inhibition, most hits filed as inhibitors; 310,000 tested, 5.9% active; AID 504832
#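 First compound was added to culture medium, then infected red cells at 0.1% parasitemia and 2% hematocrit (final). After incubation at 37 C under 5% CO2, luciferase detection reagent was dispensed and light output recorded.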
# AmpC no deterg = AmpC beta-lactamase inhibition without detergent. 330,000 tested, 0.52% active. Potency, µM (highest dose often 57.1 µM), inactives show at the top dose activity change, negative = inhibition, usual class: inhibitors. AmpC nitrocefin hydrolysis, absorbance 480 nm, 0.0001% Triton. P00811;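 also: plate controls were no compound for no effect and no enzyme for full effect; nearly all actives have a fitted effect of over 20% in size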
# Target sequence (P00811 whole entry, looked up): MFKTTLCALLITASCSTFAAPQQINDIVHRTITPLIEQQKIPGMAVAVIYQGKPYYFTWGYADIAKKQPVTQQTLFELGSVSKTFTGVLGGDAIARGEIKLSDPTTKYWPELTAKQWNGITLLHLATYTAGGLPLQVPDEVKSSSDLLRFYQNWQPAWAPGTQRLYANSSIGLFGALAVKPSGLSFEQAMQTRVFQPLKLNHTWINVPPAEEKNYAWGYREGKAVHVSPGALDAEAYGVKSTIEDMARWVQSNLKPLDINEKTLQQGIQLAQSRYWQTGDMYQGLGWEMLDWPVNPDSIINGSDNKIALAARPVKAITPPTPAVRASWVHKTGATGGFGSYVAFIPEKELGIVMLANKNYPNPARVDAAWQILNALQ
#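 AmpC (5.3 nM in the dispensed reagent) in 20 mM phosphate pH 7.0 with 0.01% (detergent screen) or 0.0001% Triton X-100 was preincubated with compounds for 15 min at room temperature. Nitrocefin was then added from an 800 uM solution, and hydrolysis was followed at 480 nm.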
# Pf growth 96h = inhibits malaria parasite growth, 96 h; P. falciparum luciferase reporter growth, 96 h; Potency, µM (doses to about 28.7 µM), without a hit: top-dose activity change, negative = inhibition, usual class: inhibitors; 320,000 tested, 6.9% active; AID 504834
#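 Infected RBCs, 2% Hct / 0.05% parasitemia final; luciferase-reporter P. falciparum; cpd 96 h, 37 C, 5% CO2; luciferase detection reagent; luminescence.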
# AMA1-RON2 inh = AMA1-RON2 (P. falciparum) interaction inhibition; AlphaScreen AMA1-biotinylated RON2 peptide binding; Potency, µM (top dose mostly 58.2 µM), for the others: at the top dose activity change, negative = inhibition, usual class: inhibitors; 360,000 tested, 0.2% active; AID 720542;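 also: 0% = vehicle wells and -100% = peptide control; nearly all actives have a fitted effect of over 45% in size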
#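 AMA1 (3D7) with his tag at 25 nM final met compounds first, then biotinylated RON2 peptide at 25 nM; detection used donor plus acceptor beads, 10 µg/mL apiece, read by AlphaScreen after 30 min at room temperature.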
# AmpC detergent = blocks E. coli AmpC beta-lactamase in detergent assay; AmpC hydrolysis of nitrocefin, absorbance 480 nm, 0.01% Triton; Potency, µM (top dose mostly 114 µM), for the others: at the highest dose activity change, negative = inhibition, hits mostly inhibitors; 370,000 tested, 0.041% active; P00811;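 also: 0% = no-compound wells and -100% = no-enzyme wells; nearly all actives have a fitted effect of over 25% in size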
#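 20 mM phosphate pH 7.0 + 0.01% (detergent screen) or 0.0001% Triton X-100; 5.3 nM AmpC reagent; cpd preinc 15 min RT; nitrocefin (800 uM stock) to start; A480 q20 s × 4 min; Activity was normalised to no-enzyme and no-compound control wells.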
# HCV inhibitor = inhibitors of hepatitis C virus infection. Huh7.5.1 HCVcc-Cre infection, luciferase reporter, 44 h. Potency, µM (top dose mostly 41.8 µM), without a hit: top-dose activity change, negative = inhibition, most hits filed as inhibitors. 340,000 tested, 3.4% active. AID 651820
#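 Luciferase read-out (15 sec integration) after a 15 min room-temperature substrate step quantifies HCVcc-Cre infection. Cells, 1,000 per well, had compound added 4 h post-plating, then virus at ~0.5 moi, and were cultured 44 h.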
# The depositor's hits bear a star; ? = inconclusive; nt = not tested or not shown; [ ] = another dose, or the depositor's remark. The list is not random: actives were taken first. Their share in the collection is about 11%. Calls follow the shape of the dose curve; as a rule, active = well fitted curve in the direction sought with a large enough effect; inconclusive = small, poorly fitted or top-dose-only effect, or another doubt; inactive = no such curve, though single readings can be large; an effect the other way counts as inactive or inconclusive. Unless noted, % is scaled to controls: 0 for no effect and ±100 for the full control effect; potency is read from the fitted curve at half-maximal effect.
SMILES,Pf growth 48h,AmpC no deterg,Pf growth 96h,AMA1-RON2 inh,AmpC detergent,HCV inhibitor
CCSc1nnc(NC(=O)c2cccc(OCc3c(C)noc3C)c2)s1,?,0.7%,?,0.1%,-6.8%,-21.6%
COc1ccc(COC(=O)c2cccc(S(=O)(=O)N3CCCC3)c2)cc1F,?,36.5%,11.7µM*,14.8%,-5.0%,?
CC(C)Nc1ccc(Nc2ccnc3cc4ccccc4cc23)cc1,0.522µM*,-45.2%,0.586µM*,7.94µM*,10.5%,?
CCc1ccc(NC(=O)CSc2nccn2C2CCCC2)cc1,nt,nt,nt,nt,8.8%,nt
CC[C@]12c3[nH]c4ccc(Cl)cc4c3CCN1C(=O)[C@@H](CC(=O)NCCN1CCOCC1)C[C@@H]2C(=O)N1CCN(C(=O)c2ccco2)CC1,nt,238.4%,nt,-12.2%,nt,-1.1%
COc1ccccc1-c1nc(-c2ccccc2)[nH]c(=O)c1C#N,12.7%,-15.7%,-7.2%,37.4%,9.7%,24.5%
Cc1cc(C)c(NC(=O)C2CCN(c3nn4c(=O)cc(C)nc4s3)CC2)c(C)c1,nt,nt,nt,nt,24.6%,nt
CCOC(=O)C1=C(c2ccccc2)NC(=S)NC1c1cccc([N+](=O)[O-])c1 (stereo not drawn),-12.1%,-10.2%,?,-3.7%,?,?
O=C(NCC(c1ccc2c(c1)OCO2)N1CCN(c2ccccc2)CC1)C(=O)Nc1ccc(F)cc1 (stereo not drawn),nt,nt,nt,nt,-5.6%,nt
CCc1ccccc1N(C)C(=O)c1cn(-c2cccc(OC)c2)c(=O)c2ccccc12,nt,nt,nt,nt,2.6%,nt
O=c1ccc(-c2ccccc2)nn1Cc1ccccc1F,-33.7%,2.8%,13.1µM*,-0.3%,3.5%,?
Cc1sc2nc(CN3CCCC3)nc(Cl)c2c1C,?,-40.0%,?,1.0%,?,?
Cc1ccc(-c2nc3ccccc3[nH]2)cc1NC(=O)COc1ccccc1[N+](=O)[O-],nt,nt,nt,nt,0.9%,nt
COC(=O)[C@@]1(Cc2ccc(OC)cc2)[C@H]2c3cc(C(=O)N(C)C)[nH]c3C[C@H]2CN1C(=O)c1ccccc1,4.65µM*,385.9%,?,-21.1%,3.9%,-0.7%
Cc1c(C(=O)N/N=C/c2ccc(Cl)cc2)[nH]c2ccc(Cl)cc12,0.8%,14.1µM*,?,36.8%,-11.9%,?
C[C@H](NC(=O)c1nc[nH]c1C(=O)N1CCN(C(=O)OC(C)(C)C)CC1)C(=O)OCc1ccccc1,33.7%,109.4%,97.6%,21.6%,-10.9%,18.6%
Cc1ccc2c(CN3C(=O)NC(C)(c4ccc5c(c4)OCO5)C3=O)cc(=O)oc2c1 (stereo not drawn),4.15µM*,-11.9%,?,-3.2%,?,?
COc1ccc(C(=O)NCC(=O)N/N=C/c2ccco2)cc1OC,13.1%,-11.6%,11.7%,1.6%,?,-5.1%
CN1CCc2cc(Cl)c(O)cc2[C@@H](c2ccccc2)C1,nt,-29.1%,nt,0.0%,0.3%,-6.4%
N/C(CCS(=O)(=O)c1ccc(Cl)cc1)=N\OC(=O)c1ccccc1C(F)(F)F,3.7µM*,-0.6%,9.28µM*,-8.0%,?,?
O=C(Nc1ccc2c(c1)oc1ccccc12)c1cccnc1,?,-10.9%,2.08µM*,3.2%,-9.9%,?
CCN(CC)C(=O)C1CCN(C(=O)c2oc3ccc(C)cc3c2C)CC1,24.6%,101.4%,-21.1%,8.5%,2.3%,-12.9%
CCO[C@H]1c2c(ccc3ccc(=O)oc23)OC(C)(C)[C@@H]1O,24.9%,-4.7%,38.6%,8.3%,-3.0%,2.82µM*
COc1ccc(-c2csc(Nc3cc(C)ccn3)n2)cc1C,?,-2.3%,-17.7%,-6.4%,-2.1%,12.6µM*
C=CCSc1nnc2nc3[nH]c4c(C)cccc4c3nn12,?,-22.7%,nt,-0.7%,0.4%,9.3%
SMILES,Pf growth 48h,AmpC no deterg,Pf growth 96h,AMA1-RON2 inh,AmpC detergent,HCV inhibitor
CCOc1ccc(NC(=S)N(Cc2ccc(N(C)C)cc2)Cc2ccco2)cc1,?,6.3%,-0.5%,?,2.0%,-12.4%
COc1cccc(CNC(=O)C2CCN(S(=O)(=O)c3ccc4c(c3)NC(=O)CO4)CC2)c1,-4.1%,-17.8%,?,0.0%,-6.7%,10.9%
COc1cc2c(cc1OC)CN(C(C)C(=O)N1CCc3ccccc31)CC2 (stereo not drawn),nt,55.9%,?,-7.0%,?,-22.1%
Cc1ccc(-n2c(SCC(=O)Nc3ccc4c5c(cccc35)CC4)nc(O)c(C)c2=O)cc1,10.4%,-24.5%,14.7%,1.0%,?,-7.0%
O=[N+]([O-])c1ccc(N/N=C/c2cccc(O)c2)cc1,88.5%,-45.8%,?,-8.3%,-2.4%,?
CC(=O)Nc1ccc(NS(=O)(=O)c2cc(-c3cnc(C4CC4)o3)ccc2C)cc1,?,-18.9%,-1.6%,-2.0%,0.9%,-19.4%
Cc1ccc(/C=N/Nc2cc(C)nc(NCc3ccccc3)n2)cc1,0.586µM*,-32.2%,1.04µM*,-8.2%,8.5%,7.08µM*
COc1ccc(NC(=O)c2[nH]c(C)c(C(C)=O)c2C)cc1S(=O)(=O)Nc1ccc(Br)cc1,?,-34.8%,?,9.0%,0.4%,14.1µM*
COC(=O)[C@@]12CCCN1[C@H](c1ccc(-c3ccc(OC)cc3)c(OC)c1)[C@@H]1C(=O)N(C)C(=O)[C@@H]12,13.1µM*,185.6%,11.7µM*,-9.0%,-4.0%,?
O=C(NCCN1CCOCC1)c1ccc(Cl)c(S(=O)(=O)N2CCOCC2)c1,-5.3%,-7.1%,?,8.7%,-3.0%,4.0%
C=CCn1c(=NC(=O)c2ccc(S(=O)(=O)N3CCc4ccccc4C3)cc2)sc2cc(S(N)(=O)=O)ccc21,-24.0%,-51.6%,?,12.5%,-0.7%,?
Cc1nc2nc[nH]n2c(=O)c1NS(=O)(=O)c1ccc(Br)cc1,nt,nt,nt,nt,1.5%,nt
O=C(Cn1cc(SCc2cccc(F)c2)c2ccccc21)N1CCCC1,nt,nt,nt,nt,-14.4%,nt
COc1ccc(C(=O)C[n+]2ccc(N(C)C)cc2)cc1,1.17µM*,-1.0%,?,6.0%,-2.6%,?
CCOc1ccc(Br)cc1/C=N/O,12.7%,nt,11.9%,2.3%,0.2%,8.91µM*
CCOC(=O)c1sc2nccc(N(C)C)c2c1N=CNOC,nt,30.3%,-94.7%,46.5%,0.6%,?
Cc1cc(C)nc(NC(N)=NCCc2ccccc2)n1,nt,nt,nt,49.0%,nt,11.2µM*
Clc1cccc(C[n+]2cc(-c3ccccc3)n3c2CCC3)c1,2.08µM*,5.4%,0.185µM*,-19.0%,-1.5%,8.3%
CC(=O)Nc1c2c(nn1-c1ccc(C)cc1C)CSC2,?,?,10.4µM*,-0.6%,2.0%,18.0%
O=C(Cn1c(=O)c2cccn2c2ccccc21)NCCc1ccccc1,11.5%,-15.6%,?,0.2%,-0.3%,-5.3%
CCOC(=O)c1ccc(NC(=O)C(C)N(c2ccc(OCC)cc2)S(C)(=O)=O)cc1 (stereo not drawn),nt,nt,nt,nt,9.3%,nt
CSc1nc2ccc(S(=O)(=O)N3CCOCC3)cc2s1,-4.8%,-7.7%,?,4.7%,-3.8%,-26.6%
